The structures appear in SMILES notation. Calls of active or inactive are those of the source.

The nature of test [1]: optical density shifts of acrAB sulA E. coli – strain DRC41, OD650, 48 h, E. coli filamentation inducer project, primary screen (AID 1152).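 Also: E. coli MC1000 strain DRC41 lacking acrAB efflux pump and sulA.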 The settings on record: higher = more signal, called active from +8 up or from −8 down.
The nature of test [2]: probe aLefty1 binding on compound microarray – biochemical, small-molecule microarray, 635/667 nm fluorescence, primary screen (AID 1153).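 Also: score merges spot fluorescence with signal-to-noise ratio from the scanned slide images.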 The settings on record: higher = more signal.
The nature of test [3]: plasmodial surface anion channel blockers, osmotic lysis – cell-based, P. falciparum Indochina, OD700, 1 h, primary screen (AID 1154). The settings on record: P. falciparum Indochina infected RBC osmotic lysis, higher = more signal, called active from +8 up or from −8 down.
The nature of test [4]: plasmodial surface anion channel blockers, osmotic lysis – cell-based, P. falciparum Indochina, OD700, 2 h, primary screen (AID 1155).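 Also: lysis reports solute entry through the parasite surface anion channel PSAC.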 The settings on record: P. falciparum Indochina infected erythrocytes, higher = more signal, called active from +8 up or from −8 down.
Test [5] can be described thus: changes in parasitized red cell lysis, either direction – P. falciparum Indochina, OD700, 3 h, PSAC antagonist project, primary screen (AID 1156). The settings on record: P. falciparum-infected erythrocytes, osmotic lysis, higher = more signal, called active from +8 up or from −8 down.
The nature of test [6]: plasmodial surface anion channel blockers, osmotic lysis – cell-based, P. falciparum Indochina, OD700, 18 h, primary screen (AID 1157). The settings on record: P. falciparum Indochina infected erythrocytes, osmotic lysis OD700, 18 h; higher = more signal, called active from +8 up or from −8 down.
Test [7] is described as follows: S6 kinase pathway phospho-S6 level changes – cell-based, A549, cytoblot, luminescence, serum-stimulated, primary screen (AID 1158).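 Also: serum-stimulated A549 lung adenocarcinoma cells; signal is phosphorylated S6 detected by cytoblot immunostaining with HRP secondary.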 The settings on record: 5 h, higher = more signal.
The target in test [8] is NADPH oxidase 2 (Homo sapiens) (UniProt P04839). Description: compounds shifting NOX2 Amplex Red fluorescence – cell-based, HEK293-NOX2, PMA-stimulated, NOX inhibitor project, primary screen (AID 1159). Also: test concentration not given here. The settings on record: 45 min, higher = more signal, called active from +8 up or from −8 down.
Chain of NADPH oxidase 2 (Homo sapiens) (P04839 whole entry, looked up): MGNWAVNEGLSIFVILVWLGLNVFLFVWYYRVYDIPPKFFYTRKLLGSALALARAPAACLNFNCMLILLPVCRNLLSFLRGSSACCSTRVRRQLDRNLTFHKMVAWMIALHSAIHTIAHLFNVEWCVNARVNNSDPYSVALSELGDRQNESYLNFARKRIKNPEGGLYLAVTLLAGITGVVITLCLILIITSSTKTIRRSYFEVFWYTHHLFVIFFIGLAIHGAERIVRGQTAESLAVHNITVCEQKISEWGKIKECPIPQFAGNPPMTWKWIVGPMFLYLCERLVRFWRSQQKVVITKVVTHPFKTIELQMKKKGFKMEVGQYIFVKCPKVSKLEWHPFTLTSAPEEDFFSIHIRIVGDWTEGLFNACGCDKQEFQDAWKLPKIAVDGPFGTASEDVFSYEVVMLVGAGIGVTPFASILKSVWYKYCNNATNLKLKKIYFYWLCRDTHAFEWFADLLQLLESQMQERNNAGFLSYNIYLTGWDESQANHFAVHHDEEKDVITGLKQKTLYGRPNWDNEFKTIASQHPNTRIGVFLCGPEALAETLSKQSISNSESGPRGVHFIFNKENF
Test [9] concerns the target NADPH oxidase 4 (Homo sapiens) (UniProt Q9NPH5). Description: compounds shifting NOX4 Amplex Red fluorescence – cell-based, HEK293-NOX4, tetracycline-induced, NOX inhibitor project, primary screen (AID 1160). The settings on record: HEK293-NOX4, Amplex Red H2O2 fluorescence, 45 min; higher = more signal, called active from +8 up or from −8 down.
Test [10] deals with NADPH oxidase 5 (Homo sapiens) (UniProt Q96PH1). The test is described as follows: compounds shifting NOX5 Amplex Red fluorescence – cell-based, HEK293-NOX5, NOX inhibitor project, primary screen (AID 1161). The settings on record: HEK293-NOX5, ionomycin, 45 min, higher = more signal.
Chain of NADPH oxidase 5 (Homo sapiens) (Q96PH1 whole entry, looked up): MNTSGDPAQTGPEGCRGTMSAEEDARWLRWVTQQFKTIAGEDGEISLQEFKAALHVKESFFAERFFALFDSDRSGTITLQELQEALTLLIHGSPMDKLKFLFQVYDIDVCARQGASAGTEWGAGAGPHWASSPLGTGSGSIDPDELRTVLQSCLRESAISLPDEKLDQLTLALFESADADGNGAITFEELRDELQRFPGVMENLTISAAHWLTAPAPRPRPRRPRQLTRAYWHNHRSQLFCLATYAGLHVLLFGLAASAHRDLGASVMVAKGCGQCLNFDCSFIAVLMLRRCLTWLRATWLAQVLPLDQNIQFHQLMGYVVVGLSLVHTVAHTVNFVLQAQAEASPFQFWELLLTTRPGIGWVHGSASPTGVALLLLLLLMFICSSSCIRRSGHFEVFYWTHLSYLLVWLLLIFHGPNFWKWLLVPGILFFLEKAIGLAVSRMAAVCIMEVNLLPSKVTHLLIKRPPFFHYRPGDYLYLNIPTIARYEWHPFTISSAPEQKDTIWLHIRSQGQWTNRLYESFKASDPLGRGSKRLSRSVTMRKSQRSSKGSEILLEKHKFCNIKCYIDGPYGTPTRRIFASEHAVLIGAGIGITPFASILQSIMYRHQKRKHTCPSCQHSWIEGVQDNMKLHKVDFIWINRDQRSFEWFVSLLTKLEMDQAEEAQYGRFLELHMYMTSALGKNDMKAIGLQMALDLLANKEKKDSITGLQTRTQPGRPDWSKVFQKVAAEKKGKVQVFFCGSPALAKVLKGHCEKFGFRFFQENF

Chain of NADPH oxidase 4 (Homo sapiens) (Q9NPH5 whole entry, looked up): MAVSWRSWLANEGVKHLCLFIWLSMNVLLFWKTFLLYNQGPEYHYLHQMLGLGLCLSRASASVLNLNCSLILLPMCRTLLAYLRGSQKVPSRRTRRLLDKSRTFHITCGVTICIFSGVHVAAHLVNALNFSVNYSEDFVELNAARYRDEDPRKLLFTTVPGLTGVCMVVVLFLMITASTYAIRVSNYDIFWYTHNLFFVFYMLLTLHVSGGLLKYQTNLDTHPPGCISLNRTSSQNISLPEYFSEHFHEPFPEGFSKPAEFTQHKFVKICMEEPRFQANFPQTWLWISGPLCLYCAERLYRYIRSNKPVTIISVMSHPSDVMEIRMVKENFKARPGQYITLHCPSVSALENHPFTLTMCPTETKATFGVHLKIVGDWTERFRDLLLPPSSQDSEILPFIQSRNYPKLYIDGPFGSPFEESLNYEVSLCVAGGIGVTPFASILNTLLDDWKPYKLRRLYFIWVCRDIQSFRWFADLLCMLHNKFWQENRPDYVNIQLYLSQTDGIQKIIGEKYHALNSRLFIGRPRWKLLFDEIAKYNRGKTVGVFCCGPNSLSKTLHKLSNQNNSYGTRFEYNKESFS

Take `O=C1C2C=CC(C(O)c3cccs3)N(Nc3ccccc3F)C2C(=O)N1c1ccccc1` (stereo not given): the z-score in [1] is 0.386 (inactive); in [3], 1.35 (inactive); in [4], -0.506 (inactive); in test [5] it was -1.27 (inactive); in test [6], -1.23 (inactive); in test [7], 0.224. Also, the figures for the z-score in test [8], in [9] and in test [10] were -0.932 (inactive), -3.7 (inactive) and -1.78, respectively. Also, in test [2], the composite z-score was found to be 0.248.

Take `C=CC[C@@]1(C(=O)NCC(O)CO)N=C(c2ccc(OCCCO)cc2)O[C@@H]1c1ccccc1N=[N+]=[N-]` (stereo not given in full): the z-score in [1] was 1 (inactive); in [3] it was 34.8 (active); in [4], 27.8 (active); in test [5] it was 3.23 (inactive); in test [6] it was 6.75 (inactive); in [7], 1.58. Besides, the z-score in [8] is -2.45 (inactive); in test [9] it was 0.918 (inactive); in [10], -2.74. Further, the composite z-score in test [2] turned out to be 0.18.

Regarding `CCCN1C(=O)[C@@]2(CCC(=O)OC(C)(C)C)N=C(c3ccc(OCCCO)cc3)O[C@H]2c2ccccc21`, the z-score in [1] was 0.42 (inactive); in [3] it was 35.9 (active); in test [4], 37.4 (active); in test [5], 3.51 (inactive); in test [6], 9.08 (active); in test [7], 0.237. Further, the z-score in test [8] is -2.74 (inactive); in [9], -0.665 (inactive); in test [10], -1.96. In test [2], the composite z-score is -0.358.

Regarding `CN(C)CCCNC(=O)[C@@]1(Cc2ccccc2I)c2ccccc2C(=O)N(Cc2ccccc2C(F)(F)F)[C@H]1c1ccc(CO)cc1`, the z-score was -2.14 (inactive) in test [1]; 11.8 (active) in [3]; 1.49 (inactive) in [4]; -0.231 (inactive) in [5]; 0.649 (inactive) in [6]; -0.349 in [7]. For the same molecule, the z-score was -10 (active) in test [8], -4.55 (inactive) in test [9] and -4.63 in [10]. This molecule also yielded a composite z-score in test [2] of -0.0536.

On to `COC(=O)[C@@]1(Cc2ccccc2N=[N+]=[N-])COC(c2ccc(OCCCO)cc2)=N1`, for which the z-score is -1.01 (inactive) in test [1]; 24.3 (active) in test [3]; 8.54 (active) in [4]; 3.35 (inactive) in [5]; 1.03 (inactive) in test [6]; -0.317 in test [7]. Besides, the figures for the z-score in test [8], in test [9] and in [10] were -1.38 (inactive), -0.156 (inactive) and -1.63, respectively. In test [2], this molecule yielded a composite z-score of 0.933.

For `COCCOC(=O)N1C(=O)[C@@]2(c3cc(C#CCC(C(=O)OC)C(=O)OC)ccc31)[C@H](c1ccc(O)cc1)N1[C@H](c3ccccc3)[C@H](c3ccccc3)OC(=O)[C@H]1[C@@H]2C(N)=O`, the z-score was -0.648 (inactive) in [1]; 9.52 (active) in test [3]; 1.33 (inactive) in test [4]; 0.0021 (inactive) in [5]; 0.213 (inactive) in test [6]; -0.185 in test [7]. Besides, the z-score in [8] is 1.4 (inactive); in [9], 0.525 (inactive); in [10] it was 1.14. The composite z-score in [2] was 0.245.

As for `CC(C)=CCCC(C)=CC(O)C1C=CC2C(=O)N(c3ccccc3)C(=O)C2N1Nc1ccccc1` (stereo not given), the z-score is -1.8 (inactive) in test [1]; 1.37 (inactive) in test [3]; 1.4 (inactive) in test [4]; 1.09 (inactive) in test [5]; 1.27 (inactive) in [6]; -1.29 in test [7]. Also, the results for the z-score in test [8], in test [9] and in [10] were -1.26 (inactive), -4.03 (inactive) and -2.54, respectively. The same molecule displayed a composite z-score in test [2] of 0.805.

`COC(=O)c1ccc(OC)c(/C=C\CC(OC(C)=O)c2ccccc2)c1` (stereo not given): the z-score in test [1] was 0.0491 (inactive); in [3], 8.02 (active); in test [4], 0.898 (inactive); in [5], -0.358 (inactive); in test [6], 0.303 (inactive); in test [7] it was -0.0878. Besides, the z-score in test [8] was 0.0248 (inactive); in [9], 0.415 (inactive); in test [10], -1.65. In [2], this molecule returned a composite z-score of -0.795.

`CCOC(=O)C[C@H]1[C@H](OC(=O)c2ccccc2-c2ccccc2)[C@@H](NC(=O)Cc2ccc(OC)cc2)c2cc(OCCCO)ccc2N1C(=O)c1ccccc1`: the z-score is -1.14 (inactive) in test [1]; 1.57 (inactive) in test [3]; 0.316 (inactive) in test [4]; 0.432 (inactive) in test [5]; 0.208 (inactive) in [6]; -0.127 in test [7]. Moreover, the z-score in test [8] was 1.02 (inactive); in test [9], 1.15 (inactive); in [10], -0.26. For the same molecule, the composite z-score in test [2] is -0.0877.

For `CCOC(=O)C1=CCC(C(C)(C)C)N(S(=O)(=O)c2ccc(C)cc2)C1` (stereo not given), the z-score in [1] is -1.32 (inactive); in test [3], 1.53 (inactive); in [4] it was 0.768 (inactive); in [5], 0.281 (inactive); in [6] it was 0.289 (inactive); in test [7] it was -0.693. In addition, the results for the z-score in test [8], in [9] and in test [10] were -0.124 (inactive), -1.21 (inactive) and 0.194, respectively. Besides, in test [2], the composite z-score stood at 0.0494.

With `COC(=O)[C@]1(Cc2ccccc2N=[N+]=[N-])N=C(c2ccc(OCCCO)cc2)O[C@@H]1c1ccccc1N=[N+]=[N-]`, the z-score in test [1] was -1.19 (inactive); in test [3] it was 29.5 (active); in test [4], 27.4 (active); in [5] it was -0.495 (inactive); in test [6], 6.35 (inactive); in test [7] it was 0.0559. Also, the figures for the z-score in test [8], in test [9] and in test [10] were -0.877 (inactive), 0.755 (inactive) and 0.677, respectively. Further, the composite z-score in test [2] is -0.236.

Take `COCCOC(=O)N1C(=O)[C@@]2(c3ccccc31)[C@H](C(=O)NC[C@H](O)c1ccccc1)[C@H]1C(=O)O[C@H](c3ccccc3)[C@H](c3ccccc3)N1[C@@H]2c1ccc(OCCO)cc1`: the z-score in test [1] was 1.32 (inactive); in [3], 3.97 (inactive); in test [4], 1.89 (inactive); in test [5], 0.968 (inactive); in test [6], 0.999 (inactive); in [7], 0.29. Also, the z-score in test [8] was 0.463 (inactive); in test [9], 1.13 (inactive); in test [10], -0.739. This molecule also yielded a composite z-score in test [2] of -0.496.

`COc1cc2c(cc1O)C(C)N(Cc1cccc(OC(F)(F)F)c1)CC2` (stereo not given): the z-score in [1] was 0.126 (inactive); in test [3] it was 2.96 (inactive); in [4], 0.328 (inactive); in [5], 2.09 (inactive); in test [6] it was 0.573 (inactive); in test [7], -0.0952. The z-score in test [8] is -3.51 (inactive); in [9], -2.46 (inactive); in test [10] it was -3.03. Also, the composite z-score in test [2] was -0.0015.

Source of the values: PubChem BioAssay.
